Several values for one entry are separate records, joined by “and”; a condition that tells them apart may be missing. Equal values may be shown once. Records with an inconclusive call do not appear. Entries that show only a call come without a potency. Where a structure was tested more than once in an assay, its records may differ in their call. Activity calls are given as the source filed them. Unless noted, calls follow the shape of the dose curve; as a rule, active = well fitted curve in the direction sought with a large enough effect in the repeat runs; inconclusive = weak or mixed curves; inactive = no such curve, though single readings can be large; an effect the other way counts as inactive or inconclusive.
Columns and labels:
[1] = target: Estrogen receptor (Homo sapiens) (UniProt P03372); assay: qHTS assay to identify small molecule antagonists of the estrogen receptor alpha (ER-alpha) signaling pathway using the BG1 cell line in the presence of 0.1 nM 17-beta-estradiol (AID 1259244); also: nearly all actives have a fitted effect of over 50% in size; also: potency is read from the fitted curve at half-maximal effect
Estrogen receptor (Homo sapiens), sequence (P03372 whole entry, looked up): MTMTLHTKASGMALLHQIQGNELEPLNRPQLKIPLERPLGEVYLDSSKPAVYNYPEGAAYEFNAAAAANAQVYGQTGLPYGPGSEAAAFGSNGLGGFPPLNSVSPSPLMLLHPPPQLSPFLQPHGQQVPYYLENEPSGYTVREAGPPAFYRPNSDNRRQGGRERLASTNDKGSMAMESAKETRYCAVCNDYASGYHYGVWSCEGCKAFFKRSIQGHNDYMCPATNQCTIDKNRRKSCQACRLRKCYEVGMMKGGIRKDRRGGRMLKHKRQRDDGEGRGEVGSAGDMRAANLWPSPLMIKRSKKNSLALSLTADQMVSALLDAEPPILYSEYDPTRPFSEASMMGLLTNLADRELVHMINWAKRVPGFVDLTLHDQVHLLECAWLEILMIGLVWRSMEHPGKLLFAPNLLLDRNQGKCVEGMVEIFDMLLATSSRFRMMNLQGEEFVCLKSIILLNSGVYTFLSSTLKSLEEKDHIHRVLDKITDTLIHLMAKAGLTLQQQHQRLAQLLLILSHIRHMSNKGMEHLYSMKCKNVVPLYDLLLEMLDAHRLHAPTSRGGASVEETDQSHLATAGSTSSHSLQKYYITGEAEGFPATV
Summary of the method: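 VM7Luc4E2; 4xERE-luciferase; 0.1 nM E2 final; 22 h co-incubation, 37C; ONE-Glo luminescence after 30 min at room temperature.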

[2] = qHTS assay to identify small molecule HDAC inhibitors (AID 1259364); also: potency is read from the fitted curve at half-maximal effect;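 also: wild-type HCT-116 cells with endogenous class I/II HDAC activity; nearly all actives have a fitted effect of over 45% in size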
Summary of the method: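 Relative class I and II HDAC activity is taken from the luminogenic signal in HCT-116 cells, with compound exposure 2 hr and reagent development 30 min at room temperature.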

[3] = qHTS assay to identify small molecule HDAC inhibitors - cell viability counter screen (AID 1259365); also: nearly all actives have a fitted effect of over 50% in size; also: potency is read from the fitted curve at half-maximal effect
Summary of the method: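 Cytotoxicity was gauged in wild-type HCT-116 cells after a brief 2hr treatment with DMSO-dissolved compounds at 37C and 5% CO2, using CellTiter-Glo luminescence developed for 30min at room temperature.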

[4] = qHTS assay to identify small molecule agonists of the sonic hedgehog signaling (Shh) pathway - cell viability counter screen (AID 1259366); also: nearly all actives have a fitted effect of over 50% in size; also: potency is read from the fitted curve at half-maximal effect
Summary of the method: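 Stable Gli1-Luc NIH/3T3 clone, 2,000 cells/well. Compound exposure 24hr at 37C. Read-out: CellTiter-Fluor fluorescence.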

[5] = qHTS assay to identify small molecule antagonists of the sonic hedgehog signaling (Shh) pathway - cell viability counter screen (AID 1259367); also: nearly all actives have a fitted effect of over 55% in size; also: potency is read from the fitted curve at half-maximal effect
Summary of the method: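 Seed 3T3 Gli1-Luc cells at 2,000 per well; incubate 4 hr; add compound in DMSO, then conditioned medium; incubate at 37C with 5% CO2; add CellTiter-Fluor after 23 hr; read fluorescence 1 hr later.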

[6] = qHTS assay to identify small molecule antagonists of the sonic hedgehog signaling (Shh) pathway (AID 1259369; calls by dose curve; also: nearly all actives have a fitted effect of over 45% in size; also: potency is read from the fitted curve at half-maximal effect)
Summary of the method: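 Conditioned medium drives Shh signalling in 3T3Gli1-Luc cells; compounds in DMSO co-applied, 24hr at 37 C, then luciferase luminescence.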

[7] = target: Estrogen receptor beta (Homo sapiens) (UniProt Q92731); assay: qHTS assay to identify small molecule agonists of the estrogen receptor beta (ER-beta) signaling pathway (AID 1259377; active = well fitted activation curve with a large enough effect in the signal ratio in the repeat runs, not every such curve was filed as active; the % refers to the signal ratio)
Estrogen receptor beta (Homo sapiens), sequence (Q92731 whole entry, looked up): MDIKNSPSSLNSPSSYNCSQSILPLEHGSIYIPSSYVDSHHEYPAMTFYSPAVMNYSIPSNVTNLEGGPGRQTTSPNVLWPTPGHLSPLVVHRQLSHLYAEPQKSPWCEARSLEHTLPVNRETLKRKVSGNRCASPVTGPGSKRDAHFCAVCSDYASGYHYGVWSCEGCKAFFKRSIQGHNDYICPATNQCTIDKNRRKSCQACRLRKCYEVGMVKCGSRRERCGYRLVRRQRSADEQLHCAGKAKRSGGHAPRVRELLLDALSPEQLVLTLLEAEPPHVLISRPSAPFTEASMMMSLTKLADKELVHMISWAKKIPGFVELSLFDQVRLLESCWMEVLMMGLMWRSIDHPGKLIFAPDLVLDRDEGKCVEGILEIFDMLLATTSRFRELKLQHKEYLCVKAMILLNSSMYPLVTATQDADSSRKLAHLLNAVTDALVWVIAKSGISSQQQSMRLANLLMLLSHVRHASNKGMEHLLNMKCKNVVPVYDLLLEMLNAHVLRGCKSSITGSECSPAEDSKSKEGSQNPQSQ
Summary of the method: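 Measured by fluorescence intensity from a B/G FRET beta-lactamase substrate (2 h, room temperature) in ER-beta-UAS-bla HEK293T cells treated with DMSO-dissolved compounds for 16 hr at 37C and 5% CO2.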

[8] = target: Estrogen receptor beta (Homo sapiens) (UniProt Q92731); assay: qHTS assay to identify small molecule antagonists of the estrogen receptor beta (ER-beta) signaling pathway (AID 1259378; active = well fitted inhibition curve with a large enough effect in the signal ratio in the repeat runs, not every such curve was filed as active; the % refers to the signal ratio; also: potency is read from the fitted curve at half-maximal effect)
Summary of the method: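 ER-beta-UAS-bla HEK293T cells in 2% charcoal-stripped FBS medium treated with compound plus 1nM final 17-beta-estradiol for 16 hr at 37C. Beta-lactamase reporter read by FRET substrate fluorescence after 2 hours at room temperature.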

[9] = qHTS assay to identify small molecule agonists of the androgen receptor (AR) signaling pathway in the presence of an antagonist - cell viability counter screen (AID 1259379); also: nearly all actives have a fitted effect of over 25% in size; also: potency is read from the fitted curve at half-maximal effect
Summary of the method: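 A CellTiter-Fluor read-out measured viability of MDA-kb2 reporter cells (MMTV promoter with AR and GR response elements). Treatment: nilutamide 3.0uM final with compounds at 15 concentrations, 16 hr, 37C, 0% CO2.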

[10] = qHTS assay to identify small molecule agonists of the estrogen receptor beta (ER-beta) signaling pathway - cell viability counter screen (AID 1259380); also: nearly all actives have a fitted effect of over 30% in size; also: potency is read from the fitted curve at half-maximal effect
Summary of the method: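 Cells used were ER-beta-UAS-bla HEK293T in medium with 2% charcoal-stripped FBS. They were treated for 16 hr at 37C. Viability came from CellTiter-Glo luminescence.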

[11] = qHTS assay to identify small molecule antagonists of the estrogen receptor beta (ER-beta) signaling pathway - cell viability counter screen (AID 1259382); also: nearly all actives have a fitted effect of over 55% in size; also: potency is read from the fitted curve at half-maximal effect
Summary of the method: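 Agonist-stimulated (1nM E2) ER-beta-UAS-bla HEK293T cells are incubated with library compounds for 16 hr at 37C. Cell viability is then assessed in the reporter-assay wells by adding CellTiter-Glo and reading luminescence after 30 min.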

[12] = target: Estrogen receptor (Homo sapiens) (UniProt P03372); assay: qHTS assay to identify small molecule agonists of the estrogen receptor alpha (ER-alpha) signaling pathway in the presence of an antagonist (AID 1259383; calls by dose curve; also: top concentration of the series differs between compounds; nearly all actives have a fitted effect of over 15% in size)
Summary of the method: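 Using VM7Luc4E2 cells seeded 24hr before treatment, antagonist ICI-182,780 (10.0nM final) was added, followed by compounds at 15 concentrations. Plates incubated 22hr; ONE-Glo luminescence quantified reporter activity.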

[13] = qHTS assay to identify small molecule agonists or antagonists of the thyroid stimulating hormone receptor (TSHR) signaling pathway - wild type cell line counter screen (AID 1259384; calls by dose curve; also: potency is read from the fitted curve at half-maximal effect)
Summary of the method: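 Wild-type Hek293 cells, 800/well, 18 h at 37C, then compound with Ro20-1724 for 30 min RT. cAMP by HTRF (cAMP-d2/anti-cAMP cryptate), 1 h RT, fluorescence read. 15 concentrations, triplicates.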

[14] = qHTS assay to identify small molecule agonists of the estrogen receptor alpha (ER-alpha) signaling pathway in the presence of an antagonist - cell viability counter screen (AID 1259386);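 also: cells exposed to compounds for 22 h at 37 °C before the viability read; nearly all actives have a fitted effect of over 30% in size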; also: potency is read from the fitted curve at half-maximal effect
Summary of the method: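 ICI-182,780 at 10.0nM final accompanies the compound titration (15 concentrations, 22hr, 37C) on VM7Luc4E2 cells. The CellTiter-Fluor fluorescence readout runs in the same wells as the luciferase assay.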

[15] = target: Progesterone receptor (Homo sapiens) (UniProt P06401); assay: qHTS assay to identify small molecule agonists of the progesterone receptor (PR) signaling pathway (AID 1346784; calls by dose curve; also: nearly all actives have a fitted effect of over 30% in size)
Progesterone receptor (Homo sapiens), sequence (P06401 whole entry, looked up): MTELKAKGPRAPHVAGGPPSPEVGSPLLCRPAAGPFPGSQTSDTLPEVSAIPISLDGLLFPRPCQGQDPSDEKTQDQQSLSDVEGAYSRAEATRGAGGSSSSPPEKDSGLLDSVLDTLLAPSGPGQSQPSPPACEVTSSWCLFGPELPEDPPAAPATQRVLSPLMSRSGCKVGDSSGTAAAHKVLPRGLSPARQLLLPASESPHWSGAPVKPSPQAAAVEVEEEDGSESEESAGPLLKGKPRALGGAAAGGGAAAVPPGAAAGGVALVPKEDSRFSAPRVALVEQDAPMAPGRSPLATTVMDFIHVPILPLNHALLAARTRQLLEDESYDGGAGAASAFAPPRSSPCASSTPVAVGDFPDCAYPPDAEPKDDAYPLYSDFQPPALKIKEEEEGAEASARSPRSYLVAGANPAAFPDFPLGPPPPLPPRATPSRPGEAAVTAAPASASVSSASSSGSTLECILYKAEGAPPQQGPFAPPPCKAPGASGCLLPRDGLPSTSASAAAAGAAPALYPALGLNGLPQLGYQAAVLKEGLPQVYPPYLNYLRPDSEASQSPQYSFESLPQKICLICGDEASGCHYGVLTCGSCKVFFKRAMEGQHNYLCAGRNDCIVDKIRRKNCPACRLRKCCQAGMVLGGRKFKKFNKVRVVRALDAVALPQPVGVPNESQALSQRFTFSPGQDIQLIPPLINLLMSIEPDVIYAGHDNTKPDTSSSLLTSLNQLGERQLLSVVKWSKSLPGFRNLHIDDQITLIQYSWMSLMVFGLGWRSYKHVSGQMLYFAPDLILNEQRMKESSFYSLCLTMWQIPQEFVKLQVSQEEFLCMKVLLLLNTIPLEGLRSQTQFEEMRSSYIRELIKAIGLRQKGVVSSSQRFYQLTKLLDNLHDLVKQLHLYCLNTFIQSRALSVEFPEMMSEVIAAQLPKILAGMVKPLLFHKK
Summary of the method: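 The screen uses PR-UAS-bla HEK 293T cells in charcoal-stripped serum (2%). Compounds are applied for 16 hr at 37C after a 6 hr pre-incubation, and reporter activity is detected with a FRET beta-lactamase substrate after 2 hr at room temperature.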

[16] = target: Thyrotropin receptor (Homo sapiens) (UniProt P16473); assay: qHTS assay to identify small molecule antagonists of the thyroid stimulating hormone receptor (TSHR) signaling pathway (AID 1259385; calls by dose curve; also: nearly all actives have a fitted effect of over 20% in size; also: potency is read from the fitted curve at half-maximal effect)
Thyrotropin receptor (Homo sapiens), sequence (P16473 whole entry, looked up): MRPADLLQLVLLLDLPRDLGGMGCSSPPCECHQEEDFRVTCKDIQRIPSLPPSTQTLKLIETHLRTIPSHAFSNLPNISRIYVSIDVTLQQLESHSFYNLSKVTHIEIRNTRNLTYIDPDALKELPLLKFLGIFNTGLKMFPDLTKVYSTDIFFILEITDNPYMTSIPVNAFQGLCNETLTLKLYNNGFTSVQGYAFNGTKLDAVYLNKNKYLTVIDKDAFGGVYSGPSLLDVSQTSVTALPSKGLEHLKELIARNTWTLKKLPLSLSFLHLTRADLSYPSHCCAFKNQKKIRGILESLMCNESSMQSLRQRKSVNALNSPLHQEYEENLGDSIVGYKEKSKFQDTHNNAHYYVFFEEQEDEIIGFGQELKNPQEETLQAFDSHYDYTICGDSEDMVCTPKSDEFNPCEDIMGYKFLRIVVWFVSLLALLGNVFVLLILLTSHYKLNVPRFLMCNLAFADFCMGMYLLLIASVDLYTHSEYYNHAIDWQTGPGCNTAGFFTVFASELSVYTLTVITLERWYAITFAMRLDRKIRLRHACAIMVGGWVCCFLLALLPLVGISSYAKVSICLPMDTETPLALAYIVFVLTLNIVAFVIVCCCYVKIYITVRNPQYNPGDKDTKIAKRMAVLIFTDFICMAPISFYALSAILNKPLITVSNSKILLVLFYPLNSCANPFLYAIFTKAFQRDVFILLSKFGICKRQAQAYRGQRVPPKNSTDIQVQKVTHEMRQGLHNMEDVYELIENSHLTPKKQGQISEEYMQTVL
Summary of the method: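 TSHR-HEK293 cells (800/well) plated 18 h, then compounds with Ro20-1724 and TSH at 1.5 ng/mL final, 30 min at room temperature. cAMP quantified by HTRF (cAMP-d2/anti-cAMP-cryptate, 1 h); 15 concentrations in triplicate.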

[17] = qHTS assay to identify small molecule agonists of the sonic hedgehog signaling (Shh) pathway (AID 1259368; calls by dose curve;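 also: NIH/3T3-derived 3T3Gli1-Luc cells carrying a stable Gli1-driven firefly luciferase reporter; series mostly up to about 92 µM; nearly all actives have a fitted effect of over 15% in size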)
Summary of the method: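 Mouse fibroblast (NIH/3T3) reporter cells with stably integrated Gli1-Luc were treated 24 hr with compound; firefly luciferase luminescence served as the read-out.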

[18] = qHTS assay to identify small molecule phospholipidosis (PLD) inducers (AID 1259344; active = well fitted curve in the direction sought with a large enough effect; an effect the other way counts as inactive or inconclusive)
Summary of the method: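 Quantitative HTS in HepG2: compound plus LipidTOX Red dye for 24 h, paraformaldehyde fixation with Hoechst 33342, widefield high-content imaging; amiodarone as positive and DMSO as negative control.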

[19] = target: Androgen receptor (Homo sapiens) (UniProt P10275); assay: qHTS assay to identify small molecule antagonists of the androgen receptor (AR) signaling pathway using the MDA cell line in the presence of 0.5 nM R1881 (AID 1259243); also: nearly all actives have a fitted effect of over 50% in size; also: potency is read from the fitted curve at half-maximal effect
Androgen receptor (Homo sapiens), sequence (P10275 whole entry, looked up): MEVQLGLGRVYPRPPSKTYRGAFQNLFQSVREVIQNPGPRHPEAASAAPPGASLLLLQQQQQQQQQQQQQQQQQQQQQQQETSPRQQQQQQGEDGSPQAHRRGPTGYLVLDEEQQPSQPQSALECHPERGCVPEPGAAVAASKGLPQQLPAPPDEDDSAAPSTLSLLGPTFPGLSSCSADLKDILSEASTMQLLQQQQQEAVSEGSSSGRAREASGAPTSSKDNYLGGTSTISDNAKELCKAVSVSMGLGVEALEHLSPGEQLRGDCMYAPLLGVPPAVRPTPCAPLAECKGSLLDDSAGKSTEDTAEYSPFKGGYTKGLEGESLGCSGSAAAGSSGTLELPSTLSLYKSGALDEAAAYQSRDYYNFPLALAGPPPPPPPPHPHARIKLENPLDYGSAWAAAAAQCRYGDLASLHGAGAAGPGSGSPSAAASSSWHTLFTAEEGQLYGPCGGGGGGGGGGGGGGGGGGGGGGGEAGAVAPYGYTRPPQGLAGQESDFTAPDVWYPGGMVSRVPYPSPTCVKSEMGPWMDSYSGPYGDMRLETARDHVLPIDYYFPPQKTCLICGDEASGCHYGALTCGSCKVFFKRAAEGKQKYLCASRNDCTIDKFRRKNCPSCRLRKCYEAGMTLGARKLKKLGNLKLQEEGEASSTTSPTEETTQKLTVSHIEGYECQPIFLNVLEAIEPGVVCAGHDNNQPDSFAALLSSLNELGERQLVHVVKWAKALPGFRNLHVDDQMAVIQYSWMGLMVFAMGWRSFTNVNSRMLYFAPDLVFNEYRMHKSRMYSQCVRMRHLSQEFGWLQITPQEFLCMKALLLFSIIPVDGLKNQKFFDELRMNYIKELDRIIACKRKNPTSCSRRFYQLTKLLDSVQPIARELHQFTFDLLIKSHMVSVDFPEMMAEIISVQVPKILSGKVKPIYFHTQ
Summary of the method: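 We exposed MDA-kb2 cells to compounds under 0.5 nM R1881 stimulation for 16 hr at 37C and quantified MMTV-driven luciferase by luminescence.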

[20] = target: Androgen receptor (Homo sapiens) (UniProt P10275); assay: qHTS assay to identify small molecule agonists of the androgen receptor (AR) signaling pathway in the presence of an antagonist (AID 1259381; calls by dose curve; also: nearly all actives have a fitted effect of over 15% in size)
Summary of the method: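 Using human MDA-kb2 cells with an MMTV promoter–luciferase construct (AR and GR response elements), agonist activity is scored under 3.0uM nilutamide (final) co-treatment; 16hr incubation, 37C, luminescence readout via ONE-Glo.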

SMILES	Potency [1]	Potency [2]	Potency [3]	Potency [4]	Potency [5]	Potency [6]	outcome [7]	Potency [8]	Potency [9]	Potency [10]	Potency [11]	Potency [12]	Potency [13]	Potency [14]	Potency [15]	Potency [16]	outcome [17]	outcome [18]	Potency [19]	outcome [20]
Nc1ccc(-c2ccc(N)cc2)cc1	inactive	inactive	inactive	inactive	inactive	inactive	inactive	inactive	inactive	inactive	inactive	inactive	inactive	inactive	inactive					
Nc1ccc(Cl)cc1	inactive	inactive and 27.8 µM (active)	inactive	inactive	inactive	inactive			inactive	inactive	inactive	inactive	inactive	inactive	inactive	inactive				
COc1ccccc1N		inactive	inactive	inactive	inactive	inactive			inactive	inactive	inactive			inactive	inactive		inactive			
Oc1cccc2cccnc12		inactive	inactive						6.14 µM (active) and 9.69 µM (active) and inactive	1.38 µM (active) and 1.22 µM (active) and inactive	inactive			inactive	inactive			inactive		
C1CCC(NC2CCCCC2)CC1	inactive	inactive	inactive	inactive	inactive	inactive			inactive	inactive	inactive	inactive	inactive	inactive	inactive	inactive		inactive		
CCOP(=S)(OCC)Oc1ccc2c(C)c(Cl)c(=O)oc2c1		inactive and 11.9 µM (active)	inactive	inactive	inactive		inactive		inactive	inactive	inactive		inactive	inactive	inactive	inactive		inactive		
CC(=O)[O][Hg][c]1ccccc1	2.71 µM (active) and 6.86 µM (active) and 8.41 µM (active)	21.5 µM (active) and 8.63 µM (active) and 13.3 µM (active)	3.82 µM (active) and 6.11 µM (active) and 16.8 µM (active)	606 nM (active) and 1.37 µM (active) and 1.5 µM (active)	1.08 µM (active) and 2.17 µM (active) and 1.33 µM (active)			3.44 µM (active)	4.29 µM (active) and 6.86 µM (active) and 7.5 µM (active)	1.92 µM (active) and 3.86 µM (active) and 5.31 µM (active)	3.04 µM (active) and 4.33 µM (active) and 8.41 µM (active)	inactive	2.07 µM (active) and 5.88 µM (active) and 4.92 µM (active)	7.63 µM (active) and 13.7 µM (active) and 26.6 µM (active)		60.6 µM (active) and 68.6 µM (active)		inactive	606 nM (active) and 2.43 µM (active) and 1.19 µM (active)	inactive
O=C(O)C(Cl)(Cl)Cl		inactive	inactive	inactive	inactive				inactive	inactive	inactive		inactive	inactive	inactive	inactive	inactive	inactive		
C[C@]12CCC(=O)C=C1CC[C@@H]1[C@@H]2CC[C@]2(C)C(=O)CC[C@@H]12	inactive	inactive	inactive	inactive	60.1 µM (active) and inactive		inactive	inactive	inactive	53.5 µM (active) and 54.5 µM (active)	47.7 µM (active) and inactive	inactive	inactive	inactive	inactive	inactive				
O=P1(N(CCCl)CCCl)NCCCO1 (stereo not drawn)	inactive	inactive	inactive	inactive	inactive				inactive	inactive	inactive	inactive	inactive	inactive	inactive	inactive	inactive	inactive		
C=CCOC(Cn1ccnc1)c1ccc(Cl)cc1Cl (stereo not drawn)		inactive	inactive	inactive	inactive	13.7 µM (active) and 9.69 µM (active)			61.3 µM (active) and inactive	27.4 µM (active) and 24.3 µM (active)	30.7 µM (active) and inactive		inactive	inactive	inactive	inactive	inactive	inactive		
CCNc1nc(Cl)nc(NCC)n1	inactive	inactive	inactive	inactive	inactive		inactive	inactive	inactive	inactive	inactive	inactive	inactive	inactive	inactive	inactive		inactive		
CN(C)[C@@H]1C(=O)C(C(N)=O)=C(O)[C@@]2(O)C(=O)C3=C(O)c4c(O)cccc4[C@@](C)(O)[C@H]3[C@H](O)[C@@H]12		inactive	inactive	inactive	inactive	inactive			inactive	inactive	inactive		inactive	inactive		inactive		inactive		
Cc1cc(Cl)ccc1OCC(=O)O	inactive	inactive	inactive	inactive	inactive	inactive			inactive	inactive	inactive	inactive	inactive	inactive	inactive	inactive			inactive	inactive

From PubChem BioAssay (Tox21)
